The panel holds about 83,000 compounds, 20% with a hit somewhere; the sample as a whole holds those more often.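 In brief: 96-well plates, 48 h treatment, single concentration, percent growth endpoint.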 A number with no mark means an inactive call. Active and inactive are the calls of the source. The calls were made as follows: active = growth percent below 10; inactive = the rest.

Among the test systems are SK-MEL-2 melanoma; EKVX NSCLC; SN12C renal; UO-31 renal; TK-10 renal; ACHN renal; A498 renal; CCRF-CEM leukemia; MOLT-4 leukemia; SR leukemia.
Experiment in all cases: NCI-60 one-dose screen, 48 h (100 = growth as untreated, 0 = no growth, -100 = all killed)
Settings in all cases: 10 µM unless noted

For the molecule `Sc1cccc2cccnc12`, the growth in the assay on SK-MEL-2 melanoma was 21.5%; in the assay with EKVX NSCLC it was 29.2%; in the assay on SN12C renal, 39.3%; in the assay on UO-31 renal, 25.6%; in the assay with TK-10 renal, 48.3%; in the assay with ACHN renal it was 30.1%. Also, the growth in the assay on A498 renal is 65.9%; in the assay on CCRF-CEM leukemia it was 14.4%; with MOLT-4 leukemia, 22.2%; with SR leukemia, 6.61% (active).
`Cc1c(Cl)cccc1NC(=O)c1sc2nc3c(cc2c1N)CCCCCC3`: the growth was 11.8% in the assay with SK-MEL-2 melanoma; 39.8% in the assay on EKVX NSCLC; 42.4% with SN12C renal; 55.4% with UO-31 renal; 44.9% with TK-10 renal; 41.8% with ACHN renal. Moreover, the growth was -9.95% (active) with A498 renal, 10.9% in the assay on CCRF-CEM leukemia, 17.3% in the assay on MOLT-4 leukemia and 16% with SR leukemia.
Take `COc1cc2c(cc1OCCCOc1cc3c(cc1OC)C(=O)N1CC(F)(F)C[C@H]1C=N3)N=C[C@@H]1CC(F)(F)CN1C2=O`: the growth with SK-MEL-2 melanoma was 34.7%; with EKVX NSCLC it was 49.2%; in the assay on SN12C renal it was 35.8%; in the assay on UO-31 renal, 30%; in the assay with TK-10 renal, 11.3%; in the assay on ACHN renal, 24.7%. Moreover, the growth in the assay on A498 renal was -66.6% (active); with CCRF-CEM leukemia, -33.1% (active); with MOLT-4 leukemia, -8.82% (active); in the assay on SR leukemia it was -12.1% (active).
`COCCOC(=O)COc1ccc(OC)cc1`: the growth in the assay with SK-MEL-2 melanoma is 120%; in the assay with EKVX NSCLC, 96.6%; with SN12C renal it was 99.7%; in the assay on UO-31 renal, 88.9%; in the assay with TK-10 renal, 108%; in the assay on ACHN renal, 106%. Further, the growth with A498 renal is 88.2%; in the assay with CCRF-CEM leukemia it was 104%; in the assay on MOLT-4 leukemia, 90.7%; in the assay with SR leukemia it was 88.2%.
For `CN1CCN(C(=O)[C@@]2(C)CC[C@]3(C)CC[C@]4(C)C(=CC[C@@H]5[C@@]6(C)CC[C@H](OC(=O)c7cccnc7)C(C)(C)[C@@H]6CC[C@]54C)[C@@H]3C2)CC1`, the growth in the assay on SK-MEL-2 melanoma was 101%; in the assay on EKVX NSCLC it was 76.3%; in the assay on SN12C renal it was 80.4%; with UO-31 renal, 74.1%; in the assay on TK-10 renal, 116%; in the assay with ACHN renal it was 77.7%. The growth with A498 renal is 92.1%; with CCRF-CEM leukemia, 1.45% (active); in the assay on MOLT-4 leukemia it was 31.9%; in the assay on SR leukemia, -26.9% (active).
As for `CCCCN(CCCC)CC(CN(CC)CC)OC(=O)Nc1ccccc1` (stereo not given), the growth was 99.4% with SK-MEL-2 melanoma; 91.7% with EKVX NSCLC; 94.4% in the assay with SN12C renal; 69.7% in the assay on UO-31 renal; 85.5% in the assay on TK-10 renal; 99.2% in the assay with ACHN renal. For the same molecule, the growth in the assay on A498 renal is 117%; with CCRF-CEM leukemia, 98.1%; in the assay with MOLT-4 leukemia it was 80.8%; in the assay with SR leukemia, 86.3%.
Consider `Nc1ccc2c(c1)C(=O)C(=O)c1c-2nc2ccccn12`, for which the growth in the assay on SK-MEL-2 melanoma is -32.1% (active); in the assay on EKVX NSCLC, 31.5%; in the assay with SN12C renal, -81% (active); in the assay with UO-31 renal it was -40.8% (active); with TK-10 renal, 115%; in the assay on ACHN renal, -58.8% (active). The growth was -19.3% (active) with A498 renal, 13.6% with CCRF-CEM leukemia, -32.8% (active) with MOLT-4 leukemia and 2.06% (active) with SR leukemia.
Consider `Cc1cc2ccccc2c[n+]1CC(=O)c1ccc(-c2ccccc2)cc1`, for which the growth in the assay on SK-MEL-2 melanoma was 84.3%; with EKVX NSCLC, 54.8%; in the assay on SN12C renal it was 55.4%; in the assay on UO-31 renal it was 61.5%; in the assay on TK-10 renal, 68.5%; with ACHN renal, 79.4%. The growth in the assay on A498 renal is 56.5%; in the assay on CCRF-CEM leukemia, 53.4%; in the assay on MOLT-4 leukemia, 49.3%; in the assay with SR leukemia, 54.7%.
With `CCCCCCCc1n(Cc2ccc3ccccc3c2)c2ccccc2[n+]1Cc1ccc2ccccc2c1`, the growth with SK-MEL-2 melanoma is -74.9% (active); in the assay with EKVX NSCLC, -73.5% (active); with SN12C renal it was -79.8% (active); in the assay with UO-31 renal, -88.1% (active); in the assay with TK-10 renal, -87.3% (active); in the assay on ACHN renal it was -87.4% (active). Further, the growth is -93.3% (active) with A498 renal, -59.1% (active) in the assay with CCRF-CEM leukemia, -68% (active) with MOLT-4 leukemia and -60.4% (active) in the assay on SR leukemia.
In the case of `Cc1cc(C)cc(Nc2nccc(-c3c(-c4ccc(F)cc4)ncn3C3CCNCC3)n2)c1`, the growth was 21.4% in the assay on SK-MEL-2 melanoma; 27.4% in the assay on EKVX NSCLC; 16.5% in the assay on SN12C renal; -28.6% (active) with UO-31 renal; 17.8% in the assay on TK-10 renal; 4.78% (active) with ACHN renal. Also, the growth was 53.2% in the assay on A498 renal, -12.6% (active) in the assay on CCRF-CEM leukemia, -14.2% (active) in the assay with MOLT-4 leukemia and -31% (active) with SR leukemia.
`Cc1cccc(C)c1NCc1nnc(-c2ccc(O)cc2)o1`: the growth with SK-MEL-2 melanoma is 104%; with EKVX NSCLC it was 90.6%; with SN12C renal, 102%; in the assay with UO-31 renal it was 85.5%; in the assay with TK-10 renal it was 104%; in the assay with ACHN renal, 98.6%. The growth with A498 renal is 107%; in the assay on CCRF-CEM leukemia, 94.8%; in the assay on MOLT-4 leukemia, 108%; with SR leukemia, 119%.
As for `N#Cc1c(-c2ccc(Cl)cc2)cc(-c2cc3ccccc3o2)nc1SCC(=O)c1ccc(Cl)cc1`, the growth in the assay on SK-MEL-2 melanoma was 91%; in the assay on EKVX NSCLC, 116%; with SN12C renal, 94.2%; in the assay with UO-31 renal it was 79.8%; with TK-10 renal, 139%; with ACHN renal, 86.9%. In addition, the growth is 111% in the assay on A498 renal, 106% with CCRF-CEM leukemia, 95.1% in the assay with MOLT-4 leukemia and 80.2% in the assay on SR leukemia.

For the origin of these results see PubChem BioAssay (NCI).
